# Measurements taken from PubChem BioAssay.
# Several values for one entry are separate records, joined by “and”; a condition that tells them apart may be missing. Identical values can stand only once. Records with an inconclusive call do not appear. Activity calls are given as the source filed them. Unless noted, the rule behind the calls is not given here.
# Experiments:
# [1] = test system: Hepatitis C virus NS3 helicase; assay: HCV NS3 helicase inhibitors, primary screen, biochemical, fluorescence polarization, LOPAC1280 library (AID 687035; in the data active = inhibition above about 37%); conditions: Purified HCV NS3 helicase, Cy5-dT15 ssDNA binding fluorescence polarization; stronger effect = higher value; concentration not given here
# [2] = Cy5 fluorescence quenching or enhancement artefacts, artefact control for HCV NS3 helicase inhibitor project, biochemical, LOPAC1280 (AID 687037); conditions: Cy5-DNA-NS3h complex fluorescence interference counterscreen
# [3] = growth inhibition of DIPG glioma cells, dose response, cell-based, SU-DIPG-XVII, MIPE5.0, CellTiter-Glo, qHTS (AID 1347060; cut-off not given, nearly all actives have AC50 up to about 26 µM;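 for AC50: cells exposed to compound for 48 hours before viability readout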); conditions: SU-DIPG-XVII viability, CellTiter-Glo ATP luminescence
# [4] = viability loss in pontine glioma line – cell-based, SU-DIPG-XXV, MIPE5.0, CellTiter-Glo, qHTS, dose response (AID 1347065; cut-off not given, nearly all actives have AC50 up to about 26 µM;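 note: cells exposed to compound for 48 hours before ATP readout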); conditions: CellTiter-Glo ATP luminescence
# [5] = JHH-DIPG-1 glioma cell viability, MIPE5.0 library, CellTiter-Glo luminescence, qHTS (AID 1347067; cut-off not given, nearly all actives have AC50 up to about 26 µM;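 note: cells exposed to compound for 48 hours before readout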); conditions: JHH-DIPG-1 glioma viability, CellTiter-Glo ATP luminescence
# [6] = phospholipid biosynthesis inhibitors in animal cells, primary screen, cell-based, LOPAC library, screen 4 (AID 1347384); conditions: phospholipid biosynthesis inhibition screen, at 10 µM
# [7] = HDN33 neuroblastoma growth inhibition, cell-based, chromothripsis tumors, cisplatin or BGB combos (AID 1671450; in the data active = inhibition above about 80%;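 note: cells exposed to compound for four days; 0% = vehicle DMSO and 100% = cell killing by high DMSO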); conditions: HDN33 neuroblastoma cells, stronger effect = higher value
# [8] = LFS_MB_1R medulloblastoma cell growth inhibition, synergistic combos for chromothripsis tumors, cisplatin or BGB combos (AID 1671452; in the data active = inhibition above about 80%;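 note: cells exposed for 96 hours before readout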); conditions: LFS_MB_1R medulloblastoma cells, stronger effect = higher value
# [9] = HTB85 osteosarcoma cell growth inhibition, synergistic combos for chromothripsis tumors, BGB or cisplatin IC20 combos (AID 1671453; in the data active = inhibition above about 80%;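 note: cells exposed for 96 hours before readout; 0% = vehicle DMSO and 100% = high DMSO killing control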); conditions: HTB85 osteosarcoma cells, drug combinations, stronger effect = higher value
# [10] = MDA-MB-436 breast carcinoma cell growth inhibition, synergistic combos for chromothripsis tumors, BGB or cisplatin combos (AID 1671458); conditions: MDA-MB-436 breast carcinoma growth inhibition, drug combinations, stronger effect = higher value;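 note: cells exposed for 96 hours; 0% = vehicle DMSO and 100% = killing by high DMSO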
# [11] = growth inhibition of BT084 medulloblastoma cells, cell-based, ICGC_MB145, cisplatin and BGB IC40 combos (AID 1671461; in the data active = inhibition above about 80%;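 note: cells exposed to drugs for 96 hours; 0% = vehicle DMSO and 100% = high DMSO full killing control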); conditions: drug combinations, stronger effect = higher value
# [12] = growth inhibition of RCMB18 medulloblastoma cells, cell-based, cisplatin and BGB IC40 combos (AID 1671462; in the data active = inhibition above about 80%;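 note: cells exposed to compound for four days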); conditions: stronger effect = higher value
# [13] = growth inhibition of CRL1545 osteosarcoma cells, cell-based, cisplatin and BGB IC20 combos (AID 1671464; in the data active = inhibition above about 80%;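 note: cells exposed to compound for 96 hours before readout; 0% = vehicle DMSO and 100% = high DMSO killing control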); conditions: stronger effect = higher value
# [14] = hESC survival regulators, cell-based (AID 493140); conditions: human embryonic stem cell survival screen; stronger effect = higher value;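 note: cells exposed to compounds for four days before counting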
# [15] = growth inhibition of DIPG glioma cells, dose response, cell-based, JHH-DIPG-1, MIPE4.0, CellTiter-Glo, qHTS (AID 1347062; cut-off not given, nearly all actives have AC50 up to about 27 µM;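 for AC50: cells exposed to compound for two days before readout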); conditions: JHH-DIPG-1 viability, CellTiter-Glo ATP luminescence
# [16] = SU-DIPG-VI glioma cell viability, MIPE4.0 library, CellTiter-Glo luminescence, qHTS (AID 1347066; cut-off not given, nearly all actives have AC50 up to about 30 µM;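 note: cells exposed to compound for 48 hours before readout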); conditions: CellTiter-Glo ATP luminescence
# [17] = reducers of polyQ inclusions in PC12 cells, cell-based, NGF-treated PC12, GFPQ80 (AID 1614); conditions: PC12 NGF-treated GFP-polyQ80 inclusion reduction;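 note: lower means fewer inclusions and 0 means no inclusions at all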
# [18] = growth inhibition of DIPG glioma cells, dose response, cell-based, SU-DIPG-IV, MIPE4.0, CellTiter-Glo, qHTS (AID 1347063; cut-off not given, nearly all actives have AC50 up to about 30 µM;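 note: compound exposure lasted 48 hours before the viability readout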); conditions: SU-DIPG-IV viability, CellTiter-Glo ATP luminescence
# [19] = SU-DIPG-XXV glioma cell viability, MIPE5.0 library, qHTS (AID 1347068; cut-off not given, nearly all actives have IC50 up to about 30 µM)
# [20] = growth inhibition of DIPG glioma cells, dose response, cell-based, SU-DIPG-XIII, MIPE4.0, CellTiter-Glo, qHTS (AID 1347061; cut-off not given, nearly all actives have AC50 up to about 37 µM;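 note: cells exposed to compound for 48 hours before readout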); conditions: SU-DIPG-XIII viability, CellTiter-Glo ATP luminescence
# [21] = measured here: with BGB IC20 combination, at 0.5 µM
# [22] = measured here: with cisplatin IC20 combination, at 0.5 µM
# [23] = measured here: combination with cisplatin, at 0.5 µM
smiles,measurement,setting,value
CCN(CC)CCCC(C)Nc1c2ccc(Cl)cc2nc2ccc(OC)cc12 (stereo not given),inhibition,[1],1% (inactive)
same,fluorescence ratio (interference),[2],1 (inactive)
same,AC50,[3],8.33 µM (active)
same,AC50,[4],11.8 µM (active)
same,AC50,[5],11.8 µM (active)
same,outcome,[6],inactive
same,inhibition,"[7]; BGB combo, at 5 µM",99.8%
same,inhibition,[7]; at 0.5 µM,-12.9% (inactive)
same,inhibition,"[7]; cisplatin combo, at 5 µM",99.8%
same,inhibition,[7]; [21],-9.01%
same,inhibition,[7]; [22],-29.7%
same,inhibition,"[7]; single agent, at 5 µM",99.8%
same,inhibition,[8]; at 0.5 µM,3.87% (inactive)
same,inhibition,"[8]; measured here: combination with BGB IC40, at 0.05 µM",-25.2%
same,inhibition,[8]; [23],4.45%
same,inhibition,"[8]; measured here: combination with cisplatin, at 5 µM",100%
same,inhibition,[9]; at 0.5 µM,-23.3% (inactive)
same,inhibition,"[9]; measured here: with BGB IC20, at 0.5 µM",-27.3%
same,inhibition,"[9]; measured here: with BGB IC20, at 5 µM",99.8%
same,inhibition,"[9]; measured here: with cisplatin IC20, at 0.5 µM",-38%
same,inhibition,"[9]; measured here: with cisplatin IC20, at 5 µM",99.9%
same,inhibition,"[9]; single agent, at 5 µM",99.9%
same,inhibition,[10]; at 0.5 µM,4.39% (inactive)
same,inhibition,"[10]; measured here: BGB combination, at 0.5 µM",-0.472%
same,inhibition,"[10]; measured here: BGB combination, at 5 µM",95.8%
same,inhibition,"[10]; measured here: cisplatin combination, at 0.5 µM",-17.3%
same,inhibition,"[10]; measured here: cisplatin combination, at 5 µM",98%
same,inhibition,[11]; at 0.5 µM,1.42% (inactive)
same,inhibition,"[11]; cisplatin combination, at 0.5 µM",-5.45%
same,inhibition,"[11]; cisplatin combination, at 5 µM",99.5%
same,inhibition,"[11]; measured here: BGB IC40 combination 0.05 uM, at 0.05 µM",-3.72%
same,inhibition,"[11]; single agent, at 5 µM",105%
same,inhibition,[12]; at 0.5 µM,-4.03% (inactive)
same,inhibition,"[12]; cisplatin combo, at 5 µM",92.9%
same,inhibition,"[12]; measured here: BGB IC40 combination, at 0.05 µM",-9.76%
same,inhibition,[12]; [23],-29.6%
same,inhibition,"[12]; single agent, at 5 µM",73.4%
same,inhibition,[13]; at 0.5 µM,9.17% (inactive)
same,inhibition,[13]; [21],-5.37%
same,inhibition,[13]; [22],14.5%
same,inhibition,"[13]; single agent, at 0.05 µM",-8.93%
same,inhibition,"[13]; single agent, at 5 µM",99.9%
Oc1ccc(/C=C/c2cc(O)cc(O)c2)cc1,survival,[14],13.8 (inactive)
same,inhibition,[1],-3% (inactive)
same,fluorescence ratio (interference),[2],1 (inactive)
same,outcome,[15],inactive
same,outcome,[16],inactive
same,outcome,[5],inactive
same,outcome,[6],inactive
CCC1(c2ccccc2)C(=O)NCNC1=O,inclusion score,[17],2
same,survival,[14],5.92 (inactive)
same,inhibition,[1],1% (inactive)
same,fluorescence ratio (interference),[2],1 (inactive)
same,outcome,[3],inactive
same,AC50,[15],8.33 µM (active)
same,AC50,[18],5.9 µM (active)
same,outcome,[4],inactive
same,outcome,[16],inactive
same,outcome,[5],inactive
same,outcome,[19],inactive
same,outcome,[6],inactive
CC(C)NCC(O)c1ccc(O)c(O)c1 (stereo not given),inclusion score,[17],2
same,survival,[14],4.58 (inactive) and 3.08 (inactive)
same,inhibition,[1],-3% (inactive)
same,fluorescence ratio (interference),[2],1 (inactive)
same,outcome,[3],inactive
same,AC50,[15],1.48 µM (active)
same,outcome,[4],inactive
same,outcome,[16],inactive
same,outcome,[5],inactive
same,outcome,[19],inactive
same,outcome,[6],inactive
CCN(CCO)CCCC(C)Nc1ccnc2cc(Cl)ccc12 (stereo not given),inclusion score,[17],1.5
same,outcome,[3],inactive
same,outcome,[20],inactive
same,outcome,[15],inactive
same,outcome,[18],inactive
same,outcome,[16],inactive
same,outcome,[5],inactive
same,outcome,[19],inactive
